Measured values as given in PubChem BioAssay AID2546 (National Center for Advancing Translational Sciences (NCATS), 2010).
“And” between values parts separate entries of the source, which are not always exact repeats. Equal values may be shown once. Screen size: about 310,000 compounds; about 11,000 (3.5%) were called active. Not shown: some 8% with an inconclusive outcome. The sample holds actives, similar compounds and a random draw of the others, so the mix is not that of the screen. Calls follow the shape of the dose curve; as a rule, active = well fitted inhibition curve with a large enough effect; inconclusive = small, poorly fitted or top-dose-only effect, or effect the other way; inactive = flat fitted curve, though single readings scatter.

Assay: VP16 counterscreen qHTS for inhibitors of ROR gamma transcriptional activity;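 also: Gal4-VP16 expression switched on by copper sulfate through the metallothionein promoter; nearly all actives have a fitted effect of over 50% in size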
Settings: Drosophila S2 Gal4-VP16 UAS-luciferase, luminescence, 20 h; series mostly up to 53.6 µM; activity, negative = inhibition: at the top concentration
Text: NIH Molecular Libraries Probe Production Network [MLPCN]
NIH Chemical Genomics Center [NCGC]
Assay Provider: Dan Littman, New York University
The retinoic acid-related orphan receptor (ROR) gamma is a transcription factor that has a central role in the differentiation of Th17 cells, a subset of T helper cells that secrete the inflammatory cytokines IL-17, IL-17F, and IL-22. Th17 cells have been implicated in graft versus host disease, autoimmune disease and asthma. ROR gamma is induced in naive T helper cells in the presence of TGF-beta combined with IL-6, IL-21, or IL-23, and thereafter directs the expression of the Th17 lineage cytokines. To identify nonspecific inhibitors, a Drosophila Schneider cell line was stably transfected with two vectors: a gene expressing a fusion of the Gal4 DNA binding domain and VP16 transactivation domain under the control of the metallothionine promoter and a Photinus luciferase reporter regulated by the Gal4 binding site enhancer, UAS. […] Small molecule inhibitors that inhibit components common to the RORgt and VP16 assays, such as the Gal4 DNA binding domain or the UAS luciferase reporter, will be active in both assays and thus scored as nonspecific.
For screening, 600 cells in 4 uL/well were dispensed into white solid 1536-well plates (Grenier) using a solenoid-based dispenser. Following transfer of 23 nL compound or DMSO vehicle by a pin tool, the plates were incubated 1 hr at ambient temperature, and 1 uL/well copper sulfate (700 uM final concentration) was added. The plates were centrifuged 15 s at 1000 RPM and incubated 20 hr at ambient temperature. After addition of 1.5 uL Photinus luciferase detection reagent, the plates were incubated 10 min at ambient temperature and then read by a ViewLux (Perkin Elmer) to detect luminescence.
% is scaled to controls: 0 for no effect and ±100 for the full control effect; potency is read from the fitted curve at half-maximal effect.

Compound	activity, negative = inhibition	Potency
Cc1c(Cl)cccc1NC(=O)NCc1ccc(C)n1C	6.08% (inactive)	–
O=S(=O)(c1ccc(Cl)cc1)c1nc(-c2ccco2)oc1N1CCCCC1	-7.28% (inactive)	–
CCCCn1c(N)c(N(CCOC)C(=O)c2oc3ccc(OC)cc3c2C)c(=O)[nH]c1=O	12.1% (inactive)	–
O=C1C2CCCN2C(=O)N1CCCCN1CCN(c2cccc(C(F)(F)F)c2)CC1 (stereo not given)	1.71% (inactive)	–
CCCCNC(=O)c1cn(CC)c2cc(N3CCN(C(=O)c4ccco4)CC3)c(F)cc2c1=O	2.5% (inactive)	–
CSCC[C@H](NC(=O)N1CCn2c1nc1ccccc12)C(=O)NC1CCCCC1	0.703% (inactive)	–
Cc1cnc(C(=O)Oc2cccc(Cl)c2Cl)cn1	-15.1% (inactive)	–
COc1ccc(S(=O)(=O)NCCc2cc3ccc(C)c(C)c3[nH]c2=O)cc1	6.83% (inactive)	–
Cc1ccnc(-n2sc3ccccc3c2=O)n1	–	11.2 µM (active)
COc1ccc(NC(=O)COc2ccc(C(=O)c3ccc(F)cc3)cc2)cc1S(N)(=O)=O	-23.6% (inactive)	–
COc1cccc(/C=C2\C=C(c3ccc(C)cc3)OC2=O)c1OC(C)=O	-6.1% (inactive)	–
COc1ccc2oc(C(=O)NCC(Cc3ccccc3)N(C)C)c(C)c2c1 (stereo not given)	-12.4% (inactive)	–
N=c1oc2ccccc2cc1C(=O)NCc1ccccc1	26.3% (inactive)	–
CCCCCN(C(=O)CCC(=O)OCC(=O)NCc1ccc(OC)cc1)c1c(N)n(CCCC)c(=O)[nH]c1=O	-1.25% (inactive)	–
O=C(CCCN1C(=O)/C(=C/c2ccccc2)SC1=S)Nc1ccc(O)cc1	–	2 µM (active)
CN(c1ccccc1)S(=O)(=O)c1ccc(NC(=O)COc2ccccc2)cc1	6.26% (inactive)	–
Cc1noc(C)c1/C=N/Nc1ccc2ccccc2n1	6.11% (inactive)	–
CC(NC(=O)CCCC1CCCCC1)c1ccc(S(N)(=O)=O)cc1 (stereo not given)	4.41% (inactive)	–
O=C(CCC1CCN(C(=O)c2cccc(Cl)c2F)CC1)Nc1ccccc1	21.2% (inactive)	–
O=C(COC(=O)CCCSc1nc2ccccc2[nH]1)Nc1ccc(Oc2ccccc2)cc1	-5.22% (inactive)	–
Cc1ccc(NC(=O)C(C)c2cccc(C(=O)c3ccccc3)c2)cc1 (stereo not given)	–	7.08 µM (active)
CCOC(=O)c1cnc(Nc2nc3ccccc3o2)nc1CSC(=S)N1CCCCC1	–	1 µM (active)
CCOc1cccc(/C=N/N2C(=O)CSC2=S)c1O	–	12.6 µM (active)
CCn1c(=O)c2ccccc2n(CC(=O)N2CCCc3ccccc32)c1=O	-5.13% (inactive)	–

Compound	activity, negative = inhibition	Potency
CCOc1ccc(C)cc1S(=O)(=O)NC1CCCCCC1	23.3% (inactive)	–
CCOC(=O)C1CCN(C(=O)C2CCCN(S(=O)(=O)c3ccc(OC)c(Cl)c3)C2)CC1 (stereo not given)	-22.2% (inactive)	–
c1cnc(N2CCN(c3ccc4ccccc4n3)CC2)nc1	-6.63% (inactive)	–
CC(C)Oc1ccc(CCc2n[nH]c(=S)n2Cc2ccccc2)cc1	–	15.8 µM (active)
Cc1ccc(-c2ccc(=O)n(Cc3ccc(F)cc3Cl)n2)cc1	-19% (inactive)	–
CNC(=S)N/N=C/c1ccc(OCc2ccccc2)c(Br)c1	–	3.55 µM (active)
CC(C)CC(=O)c1c[nH]c(C(=O)NCc2ccccc2)c1	-0.114% (inactive)	–
Cc1cccc(NC(=O)c2nc(S(=O)(=O)Cc3ccccc3)ncc2Cl)c1	–	4.47 µM (active)
CCN(CC)CCCNC(=O)COc1ccc2oc3c(c2c1)CCCC3	3.68% (inactive)	–
COc1ccc(C(=O)NCCn2nc(C)cc2C)cc1OC1CCN(C(C)=O)CC1	2.18% (inactive)	–
COCc1nc2ccccc2n1Cc1ccccc1Br	–	5.62 µM (active)
CCNc1ncc2ncc(=O)n(CCc3ccccc3)c2n1	-14.9% (inactive)	–
O=C(Nc1ccnc(-c2ccncc2)n1)c1cccs1	-9.29% (inactive)	–
CC1(C)Cc2c(cnn2-c2cccc(F)c2)C(NC(=O)c2cc[n+]([O-])cc2)C1 (stereo not given)	-7.81% (inactive)	–
Cc1[nH]c2ccc(C(=O)N3CCN(C)CC3)cc2c1C	-1.22% (inactive)	–
COc1ccc(CC(=O)N2N=C(C)CC2(O)C(F)(F)F)cc1 (stereo not given)	–	8.91 µM (active)
COc1cc2c(cc1OC)CN(CC(=O)Nc1ccc(F)cc1)CC2	1.54% (inactive)	–
Cc1cccc(OCCC(=O)Nc2ccccc2C(N)=O)c1	1.04% (inactive)	–
COc1ccc(C2(O)C(=O)Nc3ccccc32)cc1 (stereo not given)	1.98% (inactive)	–
CC(=O)Nc1cccc([N+](=O)[O-])c1	-9.7% (inactive)	–
COc1ccc2[nH]c(=O)c(CN(Cc3cccnc3)S(=O)(=O)c3ccccc3F)cc2c1	-3.02% (inactive)	–
O=C(CSc1ncn[nH]1)Nc1nc(-c2cccc([N+](=O)[O-])c2)cs1	–	17.8 µM (active)
Oc1c(Cl)cc(Cl)c(Cl)c1Cc1c(O)c(Cl)cc(Cl)c1Cl	–	3.16 µM (active) and 7.08 µM (active) and 3.98 µM (active)
COc1cccc(Cn2c(=O)cnc3cncnc32)c1	5.12% (inactive)	–

Compound	activity, negative = inhibition	Potency
Cc1cccn2c(=O)c3cc(C(=O)NCC4CCCO4)c(=N)n(Cc4ccc(F)cc4)c3nc12 (stereo not given)	-5.22% (inactive)	–
CC(C)(C)C1CCC(=NNC(=O)c2ccc(Br)o2)CC1 (stereo not given)	22.2% (inactive)	–
CC1=CC(C)(C)Nc2ccc(OC(=O)CN3C(=O)C4CCCCC4C3=O)cc21 (stereo not given)	–	7.94 µM (active)
C#CCOc1ccc(/C=C2/C(=O)ON=C2C)cc1OCC	-17.6% (inactive)	–
CCCCC[C@H]1CN(C2CCCCC2)C(=O)[C@@H]1CC(=O)NCc1ccc(OC)cc1	4.56% (inactive)	–
O=C(Nc1ccccc1F)c1ccc2c(c1)OCO2	-8.17% (inactive)	–
c1ccc(CSCCc2ccncc2)cc1	2.21% (inactive)	–
CC(C)c1c(C(=O)N/N=C/c2ccc(-c3ccccc3)cc2)nnn1-c1nonc1N	-8.19% (inactive)	–
CC(=O)N1c2ccc(S(=O)(=O)N3CCC(C(=O)NC4CCCC(C)C4C)CC3)cc2CC1C (stereo not given)	-6.59% (inactive)	–
C#CC(C)(C)NC(=O)c1cnc(-c2ccccc2)nc1-c1ccccc1	-20.7% (inactive)	–
O=C(Nc1ccc(C(=O)N2CCCCC2)cc1)c1cccc([N+](=O)[O-])c1	19.8% (inactive)	–
COc1cc(S(=O)(=O)Nc2ncn[nH]2)ccc1Cl	-0.0885% (inactive)	–
O=C(CCCn1c(SCC(=O)c2ccccc2)nc2ccccc2c1=O)NCC1CCCO1 (stereo not given)	-6.43% (inactive)	–
CCc1c(C)nc(SCC(=O)NC2CCCC2)[nH]c1=O	7.14% (inactive)	–
CC1CN/C(=C\C(=O)c2ccc(Br)cc2)C(=O)N1 (stereo not given)	–	11.2 µM (active)
CC1CCCCN1C(=S)NCc1ccccc1 (stereo not given)	22.1% (inactive)	–
Cc1cccc2c1cnn2C(=O)CCC(=O)NC1CCCCC1	3.24% (inactive)	–
COc1ccc(C(=O)NC2CC(C)(C)Cc3c2cnn3-c2ccccc2C)o1 (stereo not given)	1.14% (inactive)	–
O=C(CCCC(=O)N1CCN(c2cccc(Cl)c2)CC1)c1ccccc1	1.45% (inactive)	–
CC1CCN(S(=O)(=O)c2ccc3c(ccn3CC(=O)O)c2)CC1	0.253% (inactive)	–
Cn1c(=O)c2c(nc(OCc3cccnc3)n2Cc2ccccc2)n(C)c1=O	-0.554% (inactive)	–
CCCOc1cccc(C(=O)Nc2ccccc2C(=O)N2CCN(C)CC2)c1	2.85% (inactive)	–
